The values that follow come from PubChem BioAssay (NCATS).

Experiment [1] concerns the target Bile acid receptor (Homo sapiens) (UniProt Q96RI1). The experiment can be described thus: qHTS assay for small molecule agonists of farnesoid X receptor signaling (AID 588527; calls by dose curve;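 note: series mostly up to about 77 µM; 0% = vehicle basal and 100% = reference agonist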). As to conditions: HEK293T FXR-UAS-bla, beta-lactamase ratio, 16 h; activation: stronger effect = higher value. In a few lines: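 Agonist-mode beta-lactamase reporter in GeneBLAzer FXR-UAS-bla HEK293T cells, titration up to 92 uM, 16 h exposure at 37 C, CCF4 fluorescence. Response scaled to DMSO (0%) and 100 uM chenodeoxycholic acid (100%), then Hill-fitted for EC50 and efficacy.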

Experiment [2] deals with Nuclear receptor ROR-gamma (Homo sapiens) (UniProt P51449). The experiment can be described thus: qHTS assay for small molecule antagonists of the retinoid-related orphan receptor gamma (ROR-gamma) signaling pathway (AID 651802).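 Note: CHO cells with doxycycline-induced ROR-gamma expression; luciferase reporter luminescence driven by ROR response element; series mostly up to about 92 µM; % is set by controls: 0 for no effect and ±100 for the full control effect; nearly all actives have a fitted effect of over 60% in size.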 In a few lines:
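Luminescence (One-Glo, 30 min RT) measured 16 h after compound addition and doxycycline induction at 37C. Reporter: RORE-luciferase under TET-inducible ROR-gamma in CHO cells.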
For orientation: Quantitative high-throughput screening tests each substance at several concentrations.

In experiment [3] the target is Cytochrome P450 3A4 (Homo sapiens) (UniProt P08684). The experiment can be described thus: qHTS Assay for Activators of Cytochrome P450 3A4 (AID 885). Note: nearly all actives have a fitted effect of over 65% in size. Summed up: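 Luminescent readout of luciferin formed from 25 uM Luciferin-PPXE (KM level) by 20 nM CYP3A4 in 200 mM KPO4, with 60 min NADPH-driven reaction at room temperature after 10 min compound exposure. Ketoconazole (57 uM) defined 100% inhibition.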

For experiment [4], the target named is Peroxisome proliferator-activated receptor delta (Homo sapiens) (UniProt Q03181). Put plainly: qHTS assay for small molecule agonists of peroxisome proliferator-activated receptor delta signaling (AID 588534; calls by dose curve;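 note: 0% = DMSO basal wells and 100% = positive control agonist at 10 µM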). Summed up:
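Agonist-mode beta-lactamase reporter readout (CCF4 dye, 2 h at RT) after 18 h at 37 °C exposure to a titration; Hill-equation fitting gave EC50 and maximal response.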

In experiment [5] the target is Glucocorticoid receptor (Homo sapiens) (UniProt P04150). Put plainly: qHTS assay for small molecule agonists of glucocorticoid receptor signaling (AID 588532; active = well fitted curve in the direction sought with a large enough effect in the signal ratio, with a control signal flat; the % refers to the signal ratio;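 note: 100% = dexamethasone at 0.1 µM and 0% = DMSO only wells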). The following applies: HeLa MMTV-bla, beta-lactamase ratio, agonist, 18 h; activation: stronger effect = higher value, percent of dexamethasone control, DMSO zero. In a few lines: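 Quantitative HTS using CellSensor MMTV-bla HeLa cells in charcoal/dextran-treated serum; compounds tested up to 92 uM. After 18 h at 37 C, CCF4 dye reported reporter induction.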

Experiment [6] has the same target. The experiment can be described thus: qHTS assay for small molecule antagonists of glucocorticoid receptor signaling (AID 588533; active = well fitted inhibition curve with a large enough effect in the signal ratio, with a control signal flat, not every such curve was filed as active; the % refers to the signal ratio;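 note: cells stimulated with 2 nM dexamethasone as agonist; % is set by controls: 0 for no effect and ±100 for the full control effect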). Summed up: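 Antagonist-mode qHTS: compound titrations added to GRE-bla HeLa cells, then dexamethasone 2 nM final; 18 h, 37 C. CCF4 FRET fluorescence normalized to dexamethasone and DMSO; IC50 from Hill fit.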
Experiment [7] is described as follows: qHTS assay for small molecule antagonists of retinoid X receptor alpha signaling (AID 588546; active = well fitted inhibition curve with a large enough effect in the signal ratio, with a control signal flat, not every such curve was filed as active; the % refers to the signal ratio;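 note: cells stimulated with 9-cis-retinoic acid as agonist; % is set by controls: 0 for no effect and ±100 for the full control effect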). The following applies: HEK293T RXRa-UAS-bla, beta-lactamase ratio, antagonist mode; measured here: W530 green channel, cytotoxicity proxy. In a few lines:
(§1)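 Beta-lactamase reporter inhibition, read as CCF4 fluorescence ratio (ex 405, em 460/530 nm) after 2 h at RT. HEK293T UAS-bla cells, 2500/well, were stimulated with 9-cis-RA at 500 or 100 nM final alongside test compound for 18 h at 37 C.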

In experiment [8] the target is Retinoic acid receptor RXR-alpha (Homo sapiens) (UniProt P19793). The experiment is described as above. The following applies: HEK293T RXRa-UAS-bla, beta-lactamase ratio, antagonist mode. Summed up: as §1
Experiment [9] can be described thus: qHTS assay for small molecule activators of the p53 signaling pathway (AID 651743; active = well fitted activation curve with a large enough effect in the signal ratio, not every such curve was filed as active; the % refers to the signal ratio; note: series mostly up to about 92 µM; % of control where 0% means no effect). As to conditions: HCT-116 p53RE-bla, beta-lactamase FRET ratio, 16 h; activation: stronger effect = higher value. Summed up: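 After 16 hours compound treatment at 37 C, HCT-116 cells stably expressing p53RE-driven beta-lactamase were loaded with LiveBLAzer B/G FRET substrate for 2 hours at room temperature. Fluorescence intensity served as the p53 activation read-out.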

Experiment [10] in a line: qHTS assay for environmental chemicals that activate the Aryl hydrocarbon Receptor (AhR) signaling pathway (AID 651777). For activation: % of control where 0% means no effect. Note: nearly all actives have a fitted effect of over 15% in size. Note: potency is the fitted concentration of half-maximal effect. The following applies: 1A2-DRE human hepatoma cells, luciferase, 24 h; activation: stronger effect = higher value. In a few lines:
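Quantitative HTS in stably transfected human liver-derived cells whose luciferase gene sits downstream of the CYP1A2 promoter and dioxin response element. After 24 hr exposure at 37 C, One-Glo luminescence was measured.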

Experiment [11] can be described thus: qHTS assay for small molecule agonists of the antioxidant response element (ARE) signaling pathway measured by Nrf2-dependant transcriptional activity (AID 720636; active = well fitted curve in the direction sought with a large enough effect in the repeat runs; an effect the other way counts as inactive or inconclusive; note: % of control where 0% means no effect). Summed up: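 Quantitative HTS format in HepG2 cells stably expressing an ARE-luciferase reporter; 16 hr compound treatment at 37 C, luciferase signal detected with ONE-Glo.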
The target of experiment [12] is Vitamin D3 receptor (Homo sapiens) (UniProt P11473). Put plainly: qHTS assay for small molecule agonists of vitamin D receptor signaling (AID 588543; calls by dose curve;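 note: 0% = DMSO basal and 100% = reference agonist control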). In a few lines: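 Measured: β-lactamase reporter activity (CCF4, 405 nm excitation, 460/530 nm emission) in HEK293T VDR-UAS-bla cells after 16 h compound exposure at 37 °C. Normalization against 50 nM 1α,25-dihydroxyvitamin D3 and DMSO; Hill-fit EC50.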

Experiment [13] addresses Thyroid hormone receptor beta (Homo sapiens) (UniProt P10828). The experiment can be described thus: qHTS assay for small molecule agonists of thyroid hormone receptor beta signaling (AID 588545; calls by dose curve;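 note: 0% = DMSO only and 100% = 10 nM T3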). Summed up: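 Stimulation of a TR-driven beta-lactamase reporter was quantified in GripTite HEK 293 cells. Compound series ran for 18 hrs; curves were normalized to T3 and DMSO controls and fitted to yield EC50.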

Experiment [14] concerns the target Peroxisome proliferator-activated receptor alpha (Homo sapiens) (UniProt Q07869). The experiment can be described thus: qHTS assay for small molecule agonists of the peroxisome proliferator-activated receptor alpha (PPARalpha) signaling pathway (AID 651778). Note: % of control where 0% means no effect. The following applies: PathHunter PPARalpha complementation, chemiluminescence, 6 h; max response: stronger effect = higher value. Summed up: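 Chemiluminescence from complemented enzyme reported PPARalpha activation in cells after 6 hr of compound treatment at 37 C. The detection reagent was incubated for 60 min at room temperature, and compounds were scored as agonists.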

A short description of experiment [15]: qHTS assay for small molecule agonists of the antioxidant response element (ARE) signaling pathway measured by Nrf2-dependant transcriptional activity - cell viability counter screen (AID 720653; active = well fitted curve in the direction sought with a large enough effect in the repeat runs; an effect the other way counts as inactive or inconclusive; note: potency is the fitted concentration of half-maximal effect). The following applies: ARE-bla HepG2 viability, CellTiter-Glo ATP luminescence, 16 h; max response: stronger effect = lower value. In a few lines: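 Cytotoxicity counter screen: intracellular ATP quantified by CellTiter-Glo luminescence in the same ARE-bla HepG2 plates, after 16 h compound exposure and a 2 h beta-lactamase substrate step.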

Experiment [16] is described as follows: qHTS assay for cell viability of HEK293 cells (AID 743288). Note: potency is the fitted concentration of half-maximal effect; nearly all actives have a fitted effect of over 50% in size. The following applies: ATP luminescence (CellTiter-Glo), 18 h; max response: stronger effect = lower value. Summed up:
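HEK293, 18 h, 37 C, ATP luminescence. Cells at 2,000/well were allowed at least 5 h to settle before dosing; CellTiter-Glo developed 30 min at RT.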

The nature of experiment [17]: qHTS assay for cell viability of the p53RE-bla HCT-116 cell line (AID 743292). Note: % is set by controls: 0 for no effect and ±100 for the full control effect; nearly all actives have a fitted effect of over 55% in size. In a few lines:
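Viability of compound-treated p53RE-bla HCT-116 cells is taken from ATP-dependent luciferase luminescence. Treatment lasts 16 h at 37 C after a 5 h settling period; detection follows 30 min at room temperature.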

Experiment [18] is described as follows: qHTS assay for small molecule activators of the human pregnane X receptor (PXR) signaling pathway (AID 720659; call rule not given here; note: 0% is about no effect).
Experiment [19] is described as follows: qHTS assay for small molecule activators of the nuclear factor-kappa B (NF-kB) signaling pathway (AID 651749; active = well fitted activation curve with a large enough effect in the signal ratio; the % refers to the signal ratio; note: series mostly up to about 77 µM; % of control where 0% means no effect). As to conditions: NF-kB-bla ME-180 cells, beta-lactamase FRET ratio, 16 h; activation: stronger effect = higher value. Summed up: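 Activation measured after 16 hr compound treatment at 37C, 5% CO2, of 2,000 ME-180 cells/well stably expressing an NF-kB response element–driven beta-lactamase reporter, via FRET-disruption fluorescence.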

The nature of experiment [20]: qHTS assay for small molecule agonists of the antioxidant response element (ARE) signaling pathway (AID 651741; active = well fitted activation curve with a large enough effect in the signal ratio; the % refers to the signal ratio; note: potency is the fitted concentration of half-maximal effect). Summed up:
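Beta-lactamase reporter under ARE control in HepG2 cells, 2,000 per well, was induced by 16 h compound treatment at 37 C. Read-out was fluorescence from LiveBLAzer B/G FRET substrate after 2 h at room temperature.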

Experiment [21] is described as follows: Cell Viability - LYMP2-003 (AID 965).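 Note: potency is the fitted concentration of half-maximal effect; cells exposed to compounds for 24 h before reading; nearly all actives have a fitted effect of over 50% in size.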 In a few lines:
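qHTS, human lymphoblastoid line, 2500 cells/well, complete medium. 24 h drug, 37 C. ATP-based luminescent readout; Hill-fit AC50.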

The nature of experiment [22]: Cell Viability - LYMP2-005 (AID 967). Note: potency is the fitted concentration of half-maximal effect. In a few lines: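 Luciferase-based ATP quantitation served as the viability measure in human lymphoblastoid LYMP2-005 cells exposed to test compounds for 24 h at 37 C in complete culture medium. Potency (AC50) was obtained by fitting concentration-response curves with the Hill equation.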

Records with an inconclusive call do not appear. Active and inactive are the calls of the source. Unless noted, calls come from the whole dose curve; as a rule, active = well fitted curve in the direction sought with a large enough effect; inconclusive = small, poorly fitted or top-dose-only effect, or another doubt; inactive = no such curve, though single readings can be large; an effect the other way counts as inactive or inconclusive.

Bile acid receptor (Homo sapiens), sequence (Q96RI1 whole entry, looked up): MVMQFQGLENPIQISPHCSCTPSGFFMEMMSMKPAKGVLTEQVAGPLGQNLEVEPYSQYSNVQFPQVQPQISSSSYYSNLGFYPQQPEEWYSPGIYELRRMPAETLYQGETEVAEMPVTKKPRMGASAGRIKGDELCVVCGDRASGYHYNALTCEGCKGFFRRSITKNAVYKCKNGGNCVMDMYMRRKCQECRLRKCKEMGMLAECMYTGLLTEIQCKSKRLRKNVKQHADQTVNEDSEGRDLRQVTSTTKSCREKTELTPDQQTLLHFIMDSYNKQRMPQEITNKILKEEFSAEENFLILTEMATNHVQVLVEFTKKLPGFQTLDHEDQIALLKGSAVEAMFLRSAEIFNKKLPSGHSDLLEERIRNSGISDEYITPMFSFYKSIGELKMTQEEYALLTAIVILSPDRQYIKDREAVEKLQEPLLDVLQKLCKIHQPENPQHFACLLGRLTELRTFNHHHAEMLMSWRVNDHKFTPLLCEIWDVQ
Peroxisome proliferator-activated receptor delta (Homo sapiens), sequence (Q03181 whole entry, looked up): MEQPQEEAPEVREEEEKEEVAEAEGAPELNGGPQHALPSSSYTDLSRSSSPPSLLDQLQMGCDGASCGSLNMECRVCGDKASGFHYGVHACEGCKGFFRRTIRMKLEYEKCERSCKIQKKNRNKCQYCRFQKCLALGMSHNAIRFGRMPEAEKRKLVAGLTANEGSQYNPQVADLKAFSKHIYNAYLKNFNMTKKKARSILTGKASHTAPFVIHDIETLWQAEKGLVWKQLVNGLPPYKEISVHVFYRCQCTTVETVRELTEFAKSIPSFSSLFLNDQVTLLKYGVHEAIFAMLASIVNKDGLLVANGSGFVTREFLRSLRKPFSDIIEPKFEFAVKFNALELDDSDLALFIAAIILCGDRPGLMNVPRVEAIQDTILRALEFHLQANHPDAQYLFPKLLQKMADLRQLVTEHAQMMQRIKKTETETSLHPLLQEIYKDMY
Vitamin D3 receptor (Homo sapiens), sequence (P11473 whole entry, looked up): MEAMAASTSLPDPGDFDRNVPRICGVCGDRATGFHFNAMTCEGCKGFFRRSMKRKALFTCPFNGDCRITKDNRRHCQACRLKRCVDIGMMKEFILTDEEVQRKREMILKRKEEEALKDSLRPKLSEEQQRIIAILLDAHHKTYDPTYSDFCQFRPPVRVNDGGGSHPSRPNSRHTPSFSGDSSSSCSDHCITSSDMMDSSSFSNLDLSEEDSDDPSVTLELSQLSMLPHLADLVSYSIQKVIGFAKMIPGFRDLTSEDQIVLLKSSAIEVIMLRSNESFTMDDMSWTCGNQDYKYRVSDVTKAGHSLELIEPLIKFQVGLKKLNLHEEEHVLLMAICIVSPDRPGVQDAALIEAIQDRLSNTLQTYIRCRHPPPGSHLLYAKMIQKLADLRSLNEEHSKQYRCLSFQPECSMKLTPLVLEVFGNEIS
Glucocorticoid receptor (Homo sapiens), sequence (P04150 whole entry, looked up): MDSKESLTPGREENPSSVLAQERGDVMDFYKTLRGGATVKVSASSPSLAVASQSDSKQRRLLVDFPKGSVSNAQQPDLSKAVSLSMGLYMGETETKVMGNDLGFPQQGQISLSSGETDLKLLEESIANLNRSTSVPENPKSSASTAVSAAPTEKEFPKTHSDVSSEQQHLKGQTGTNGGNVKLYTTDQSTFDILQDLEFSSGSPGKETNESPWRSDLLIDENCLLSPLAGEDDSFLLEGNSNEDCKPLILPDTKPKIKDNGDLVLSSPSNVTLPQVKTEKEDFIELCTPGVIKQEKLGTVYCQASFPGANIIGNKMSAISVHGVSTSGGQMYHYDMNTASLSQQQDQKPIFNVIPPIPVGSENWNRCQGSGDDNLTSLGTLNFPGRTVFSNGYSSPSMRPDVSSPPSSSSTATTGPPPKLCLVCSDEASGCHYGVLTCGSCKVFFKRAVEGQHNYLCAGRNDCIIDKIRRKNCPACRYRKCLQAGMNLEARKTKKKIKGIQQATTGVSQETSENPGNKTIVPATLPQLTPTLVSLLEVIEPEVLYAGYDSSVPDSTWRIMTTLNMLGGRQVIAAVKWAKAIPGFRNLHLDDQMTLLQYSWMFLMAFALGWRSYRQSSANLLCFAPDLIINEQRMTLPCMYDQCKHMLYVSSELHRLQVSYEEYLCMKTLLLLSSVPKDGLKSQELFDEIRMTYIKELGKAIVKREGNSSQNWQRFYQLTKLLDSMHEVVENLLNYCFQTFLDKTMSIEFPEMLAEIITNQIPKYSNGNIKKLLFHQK
Cytochrome P450 3A4 (Homo sapiens), sequence (P08684 whole entry, looked up): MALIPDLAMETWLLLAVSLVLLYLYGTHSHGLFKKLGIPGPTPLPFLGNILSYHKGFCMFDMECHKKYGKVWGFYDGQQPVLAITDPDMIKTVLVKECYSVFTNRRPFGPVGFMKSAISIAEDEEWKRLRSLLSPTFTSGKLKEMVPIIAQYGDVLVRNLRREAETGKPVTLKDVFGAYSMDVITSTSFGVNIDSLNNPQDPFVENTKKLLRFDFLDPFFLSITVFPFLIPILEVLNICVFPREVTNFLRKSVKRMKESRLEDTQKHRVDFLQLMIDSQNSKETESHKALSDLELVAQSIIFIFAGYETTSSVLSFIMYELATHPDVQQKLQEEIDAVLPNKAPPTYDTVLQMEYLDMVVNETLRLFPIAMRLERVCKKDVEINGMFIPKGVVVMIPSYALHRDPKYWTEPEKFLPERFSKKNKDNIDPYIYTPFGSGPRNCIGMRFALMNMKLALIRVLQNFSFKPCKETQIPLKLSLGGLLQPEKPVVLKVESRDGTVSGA
Peroxisome proliferator-activated receptor alpha (Homo sapiens), sequence (Q07869 whole entry, looked up): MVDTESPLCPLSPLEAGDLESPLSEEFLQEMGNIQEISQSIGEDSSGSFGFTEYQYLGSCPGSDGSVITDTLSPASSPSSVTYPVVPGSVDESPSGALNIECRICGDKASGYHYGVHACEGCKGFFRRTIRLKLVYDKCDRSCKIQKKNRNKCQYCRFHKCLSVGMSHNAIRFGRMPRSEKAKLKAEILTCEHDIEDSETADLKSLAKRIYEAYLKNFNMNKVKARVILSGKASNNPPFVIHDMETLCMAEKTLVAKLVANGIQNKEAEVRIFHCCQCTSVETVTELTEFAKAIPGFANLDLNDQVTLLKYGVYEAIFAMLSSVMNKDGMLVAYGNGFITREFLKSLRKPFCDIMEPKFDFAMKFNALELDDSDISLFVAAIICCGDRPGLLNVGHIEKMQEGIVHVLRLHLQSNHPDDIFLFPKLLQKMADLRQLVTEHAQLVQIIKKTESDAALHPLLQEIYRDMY
Nuclear receptor ROR-gamma (Homo sapiens), sequence (P51449 whole entry, looked up): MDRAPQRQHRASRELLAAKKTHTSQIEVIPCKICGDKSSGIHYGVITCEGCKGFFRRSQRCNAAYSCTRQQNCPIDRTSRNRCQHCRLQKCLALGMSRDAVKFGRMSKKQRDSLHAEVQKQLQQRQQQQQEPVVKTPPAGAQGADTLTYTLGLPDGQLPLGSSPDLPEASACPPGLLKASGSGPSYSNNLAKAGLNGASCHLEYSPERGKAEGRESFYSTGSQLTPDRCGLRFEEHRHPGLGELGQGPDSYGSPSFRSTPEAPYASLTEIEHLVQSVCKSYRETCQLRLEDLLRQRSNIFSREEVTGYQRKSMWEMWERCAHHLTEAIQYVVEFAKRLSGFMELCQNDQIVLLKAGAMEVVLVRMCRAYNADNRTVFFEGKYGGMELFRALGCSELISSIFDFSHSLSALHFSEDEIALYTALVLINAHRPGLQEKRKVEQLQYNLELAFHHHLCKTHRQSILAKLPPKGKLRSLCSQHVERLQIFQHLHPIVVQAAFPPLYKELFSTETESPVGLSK
Retinoic acid receptor RXR-alpha (Homo sapiens), sequence (P19793 whole entry, looked up): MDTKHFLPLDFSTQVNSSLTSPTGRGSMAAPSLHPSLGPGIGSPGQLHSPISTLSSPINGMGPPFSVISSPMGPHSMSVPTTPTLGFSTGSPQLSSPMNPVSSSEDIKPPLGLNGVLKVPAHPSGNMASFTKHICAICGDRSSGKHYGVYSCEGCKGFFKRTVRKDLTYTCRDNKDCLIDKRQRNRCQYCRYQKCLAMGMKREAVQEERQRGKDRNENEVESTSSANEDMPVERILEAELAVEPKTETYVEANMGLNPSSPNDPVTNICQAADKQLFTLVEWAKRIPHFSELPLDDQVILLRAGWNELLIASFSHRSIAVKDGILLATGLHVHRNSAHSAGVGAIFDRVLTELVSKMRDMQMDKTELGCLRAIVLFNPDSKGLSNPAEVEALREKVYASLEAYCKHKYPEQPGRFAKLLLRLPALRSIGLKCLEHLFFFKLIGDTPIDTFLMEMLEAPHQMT
Thyroid hormone receptor beta (Homo sapiens), sequence (P10828 whole entry, looked up): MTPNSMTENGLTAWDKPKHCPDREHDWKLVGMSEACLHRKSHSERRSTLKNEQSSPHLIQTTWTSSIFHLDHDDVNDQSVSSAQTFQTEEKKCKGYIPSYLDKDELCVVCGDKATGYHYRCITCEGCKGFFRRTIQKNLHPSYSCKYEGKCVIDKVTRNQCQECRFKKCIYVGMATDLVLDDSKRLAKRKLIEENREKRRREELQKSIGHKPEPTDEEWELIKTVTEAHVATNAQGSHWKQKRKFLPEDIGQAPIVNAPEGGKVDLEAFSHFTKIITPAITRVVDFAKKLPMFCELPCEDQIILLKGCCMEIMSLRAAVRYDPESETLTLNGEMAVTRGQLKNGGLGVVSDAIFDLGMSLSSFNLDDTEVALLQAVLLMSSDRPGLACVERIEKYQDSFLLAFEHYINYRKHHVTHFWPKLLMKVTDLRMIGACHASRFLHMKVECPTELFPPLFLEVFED

For the compound `NC(N)=S`, the activation in experiment [1] is -0.31% (inactive). In addition, in experiment [2], the Potency entry was “inactive”.
With `Cc1cc([N+](=O)[O-])ccc1N`, the Potency entry in [3] was “inactive”. In addition, the activation in [1] is -0.935% (inactive). Further, the compound was called inactive in experiment [4].
As to `CCOc1cc(Oc2ccc(C(F)(F)F)cc2Cl)ccc1[N+](=O)[O-]`, the activation in [5] is -12.9% (inactive); in experiment [9], 3.72% (inactive); in experiment [10], 3.8% (inactive). In addition, the Potency entry in experiment [6] and in experiment [11] was “inactive” each time. The call in experiment [4] was inactive. The figures for the max response in experiment [7] and in [8] were -9.67% and -3.17% (inactive), respectively.
`[Cu+2].[O-]c1cccc2cccnc12.[O-]c1cccc2cccnc12`: the values for the activation in experiment [1], in experiment [9] and in experiment [10] were -9.69% (inactive), -8.29% (inactive) and -12.2% (inactive), respectively. Moreover, the result in experiment [12] and in [18] was inactive. For the same compound, the Potency result in [13], in experiment [11] and in experiment [17] was “inactive” in each case. For the same compound, the max response in [14] was -9.55% (inactive). The Potency in experiment [15] was 11.2 µM (active); in experiment [16], 31.6 µM (active).
On to `O=C1c2ccccc2C(=O)N1SC(Cl)(Cl)Cl`, for which the activation in [1] is 6.44% (inactive); in experiment [19] it was 3.09% (inactive); in experiment [10], -3.47% (inactive). For the same compound, the compound was called inactive in experiment [12] and in experiment [18]. Moreover, the max response in experiment [14] was 9.12% (inactive).
Turning to `c1ccc2cc3c(ccc4ccccc43)cc2c1`, the activation in experiment [1] was 2.13% (inactive). Also, the Potency in experiment [20] was 12.2 µM (active); in experiment [10], 22.4 µM (active).
With `Nc1ccc(-c2ccc(N)c(O)c2)cc1O`, the Potency result in experiment [3] is “inactive”. Also, the Potency in [21] and in experiment [22] was 50.1 µM (active) throughout. Also, in experiment [1], the activation is -0.21% (inactive). In [4], the compound was called inactive.
